The values that follow come from PubChem BioAssay (NCATS).

“And” between values parts separate entries of the source, which are not always exact repeats. Identical values can stand only once. Records with an inconclusive call do not appear. Values without a mark were called inactive. The source made the active and inactive calls. Unless noted, calls come from the whole dose curve; as a rule, active = well fitted curve in the direction sought with a large enough effect; inconclusive = small, poorly fitted or top-dose-only effect, or another doubt; inactive = no such curve, though single readings can be large; an effect the other way counts as inactive or inconclusive.

Assay [1] deals with Cellular tumor antigen p53 (Homo sapiens) (UniProt P04637). Put plainly: Primary qHTS for small molecule compounds that upregulate eGFP-tagged delta133p53alpha (in N-terminal) cells. (AID 2060322).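 Note: cells pre-induced with doxycycline then dosed without doxycycline; series mostly up to about 56 µM; 0% = DMSO vehicle and 100% = reference activator; nearly all actives have a fitted effect of over 75% in size.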 The conditions noted are these: NCI-H358 eGFP-delta133p53alpha fluorescence, 24 h; activation: hits give high values. An outline of the steps: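 NCI-H358 cells pre-induced 24 h with 10 ng/ml doxycycline for eGFP-delta133p53alpha, plated dox-free and exposed 24 h at 37C to titrated compounds. Fixed, Hoechst-stained; gated GFP peak intensity by laser scanning cytometry, normalized to DMSO (0%) and 57.5 uM 5-azacytidine (100%).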
Background: qHTS replaces the single test concentration by a dilution series.

Assay [2] has the same target. The assay can be described thus: Primary qHTS for small molecule compounds that upregulate eGFP-tagged delta133p53alpha (in C-terminal) cells. (AID 2060324). Note: potency is the fitted concentration of half-maximal effect. In short, it runs like this: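 Concentration-response screen: compounds titrated onto pre-induced NCI-H358 D133p53a-eGFP cells, incubated one day, fixed with 3.5% PFA. Per-cell GFP peak intensity was gated, then normalized against intraplate controls.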

For assay [3], the target named is Aldehyde dehydrogenase, mitochondrial (Homo sapiens) (UniProt P05091). Put plainly: qHTS for Inhibitors of the Aldehyde Dehydrogenase Family (ALDH2) Validation screens (AID 2061302; active = well fitted inhibition curve with a large enough effect; title and protocol of this record describe different tests;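 note: plate controls were DMSO vehicle for no effect and maximal DPI positive control response for full effect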).
Assay [4] has as its target Retinaldehyde dehydrogenase 3 (Homo sapiens) (UniProt P47895). The assay can be described thus: qHTS for Inhibitors of the Aldehyde Dehydrogenase Family (ALDH1A3) Validation screen (AID 2061312). Note: % is set by controls: 0 for no effect and ±100 for the full control effect; nearly all actives have a fitted effect of over 45% in size.
Assay [5] is described as follows: BET inhibitor-based combinations targeting novel dependencies in MECOM-rearranged (r) AML: UCSD-AML1 cell line (AID 2202235). Note: nearly all actives have a fitted effect of over 40% in size. Note: potency is the fitted concentration of half-maximal effect. In short, it runs like this: (§1)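 Using pin-tool transfer, drugs were added in 11 doses to cells (500/well), incubated 48 hr, and assessed with CellTiter-Glo. Z-AUC is a mean-centring transformation applied separately to each screened line.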

Assay [6] can be described thus: BET inhibitor-based combinations targeting novel dependencies in MECOM-rearranged (r) AML: AML-194 cell line (AID 2202237;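 note: plate controls were vehicle wells for no effect and wells without cells for full effect; nearly all actives have a fitted effect of over 40% in size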). In short, it runs like this:
(§2)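 Viability of cells (500 per well) is scored by luminescent CellTiter-Glo at 48 hr post-dosing. Eleven-point titrations are normalized to DMSO and empty controls and reduced to AUC values.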

A short description of assay [7]: BET inhibitor-based combinations targeting novel dependencies in MECOM-rearranged (r) AML: SET-2 cell line (AID 2202231).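 For viability: plate controls were DMSO treated cells for no effect and wells without cells for full effect.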 Note: nearly all actives have a fitted effect of over 35% in size. Note: potency is the fitted concentration of half-maximal effect. As to conditions: SET-2 AML cells viability, CellTiter-Glo luminescence, 48 h; viability: hits give low values, concentration not given here. An outline of the steps: as §2
(Cellular ATP, detected with luciferase, serves as a proxy for viable cell number.)

Assay [8] can be described thus: BET inhibitor-based combinations targeting novel dependencies in MECOM-rearranged (r) AML: MV-4-11 cell line (AID 2202233). Note: nearly all actives have a fitted effect of over 45% in size. Note: potency is the fitted concentration of half-maximal effect. An outline of the steps:
as §1

Assay [9] can be described thus: BET inhibitor-based combinations targeting novel dependencies in MECOM-rearranged (r) AML: HNT-34 cell line (AID 2202234). Note: nearly all actives have a fitted effect of over 35% in size. Note: potency is the fitted concentration of half-maximal effect. In short, it runs like this: as §1
Assay [10] in a line: BET inhibitor-based combinations targeting novel dependencies in MECOM-rearranged (r) AML: AML-191 cell line (AID 2202236; note: nearly all actives have a fitted effect of over 35% in size; note: potency is the fitted concentration of half-maximal effect). In short, it runs like this:
as §2

Assay [11] in a line: BET inhibitor-based combinations targeting novel dependencies in MECOM-rearranged (r) AML: OCI-AML3 cell line (AID 2202232). Note: nearly all actives have a fitted effect of over 35% in size. Note: potency is the fitted concentration of half-maximal effect. The conditions noted are these: Potency: OCI-AML3 viability. An outline of the steps:
as §2

Assay [12] can be described thus: qHTS for Inhibitors of the Aldehyde Dehydrogenase Family (ALDH1A2, ALDH1A3, ALDH2, ALDH3A1) (AID 2061307). For Potency: test system not described further here; potency is the fitted concentration of half-maximal effect. Note: nearly all actives have a fitted effect of over 50% in size.
The target in assay [13] is Aldehyde dehydrogenase 1A1 (Homo sapiens) (UniProt P00352). Put plainly: qHTS for Inhibitors of the Aldehyde Dehydrogenase Family (ALDH1A1) Confirmatory screens (AID 2061316). Note: nearly all actives have a fitted effect of over 65% in size. Note: potency is the fitted concentration of half-maximal effect.
The target in assay [14] is Retinal dehydrogenase 2 (Homo sapiens) (UniProt O94788). The assay can be described thus: qHTS for Inhibitors of the Aldehyde Dehydrogenase Family (ALDH1A2) Confirmation screens (AID 2061314). Note: nearly all actives have a fitted effect of over 65% in size. Note: potency is the fitted concentration of half-maximal effect.
Assay [15] addresses Retinaldehyde dehydrogenase 3 (Homo sapiens) (UniProt P47895). The assay can be described thus: qHTS for Inhibitors of the Aldehyde Dehydrogenase Family (ALDH1A3) Confirmatory screens (AID 2061311). Note: nearly all actives have a fitted effect of over 60% in size. Note: potency is the fitted concentration of half-maximal effect.
Assay [16] deals with Aldehyde dehydrogenase, mitochondrial (Homo sapiens) (UniProt P05091). Put plainly: qHTS for Inhibitors of the Aldehyde Dehydrogenase Family (ALDH2) Confirmatory screens (AID 2061303; active = well fitted inhibition curve with a large enough effect; title and protocol of this record describe different tests; note: % is set by controls: 0 for no effect and ±100 for the full control effect; nearly all actives have a fitted effect of over 45% in size).

Cellular tumor antigen p53 (Homo sapiens), sequence (P04637 whole entry, looked up): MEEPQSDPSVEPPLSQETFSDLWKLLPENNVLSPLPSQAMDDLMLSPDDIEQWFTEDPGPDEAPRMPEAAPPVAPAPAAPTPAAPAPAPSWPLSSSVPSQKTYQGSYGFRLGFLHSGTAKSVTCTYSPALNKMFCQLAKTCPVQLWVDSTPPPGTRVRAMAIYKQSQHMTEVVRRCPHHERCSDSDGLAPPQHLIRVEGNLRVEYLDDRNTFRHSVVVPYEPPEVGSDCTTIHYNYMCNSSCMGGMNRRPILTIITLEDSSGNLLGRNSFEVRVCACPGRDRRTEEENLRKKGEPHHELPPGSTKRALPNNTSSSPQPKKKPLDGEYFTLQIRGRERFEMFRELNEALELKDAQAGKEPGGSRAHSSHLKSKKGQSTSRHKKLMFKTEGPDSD

With `Nc1nc(OCc2ccccc2)c2[nH]cnc2n1`, in [1], the activation was 4.06%. The Potency result in assay [2], in assay [3], in assay [4], in [5] and in assay [6] was “inactive” throughout.
The term viability denotes a read-out of living cells in per cent, often relative to untreated cells. With `COc1ccc([C@@H]2Sc3ccccc3N(CCN(C)C)C(=O)[C@@H]2OC(C)=O)cc1`, in assay [1], the activation is 17.5% and -3.98%. The Potency result in [2], in assay [3], in assay [4], in assay [8], in assay [9] and in [5] was “inactive” each time. For the same compound, the Potency entry in assay [10] and in assay [6] was “inactive” throughout. Besides, the viability in assay [7] is 101%.
Regarding `CS(=O)(=O)Nc1ccc([N+](=O)[O-])cc1Oc1ccccc1`, in assay [1], the activation is -3.95% and 5.46% and -33.6%. In addition, the Potency entry in [2], in [3], in assay [4], in assay [8], in assay [9] and in assay [5] was “inactive” in each case. In addition, in assay [10], the Potency entry was “inactive”. The viability in [7] is 107%.
As to `O=C(CCc1ccc(O)cc1)c1c(O)cc(O)cc1O`, in assay [1], the activation was 27.3% and 7.98%. Further, the Potency entry in [2], in [3], in assay [4] and in assay [6] was “inactive” throughout. Also, the viability in [7] was 105%.
As to `NC(=O)c1ncn([C@@H]2O[C@H](CO)[C@@H](O)[C@H]2O)n1`, the activation in assay [1] is 6.69% and -41.3%. Also, the Potency result in assay [2], in assay [3] and in assay [4] was “inactive” each time. For the same compound, the Potency was 20.9 µM (active) in [7], 23.5 µM (active) in assay [8], 16.6 µM (active) in assay [9] and 18.6 µM (active) in [5].
For `C[C@H]1O[C@@H](n2cc(F)c(=O)[nH]c2=O)[C@H](O)[C@@H]1O`, the activation in assay [1] is 2.35%. For the same compound, the Potency entry in assay [2], in assay [3] and in [4] was “inactive” each time. Moreover, in [8], the Potency was 13.2 µM (active).
Turning to `c1ccc([C@H]2CN3CCSC3=N2)cc1`, the activation in assay [1] is 15.3% and -0.374%. Besides, the Potency result in [2], in assay [3], in assay [4], in assay [8], in assay [9] and in assay [5] was “inactive” in each case. The Potency result in assay [10] and in assay [6] was “inactive” in each case. Besides, the viability in assay [7] was 112%.
Regarding `NC(N)=NC(=O)c1nc(Cl)c(N)nc1N`, the activation in assay [1] is 11.3% and -28.8% and -10.6%. Further, the Potency entry in assay [2], in assay [3] and in assay [4] was “inactive” throughout. Further, the figures for the Potency in assay [11], in assay [8] and in assay [5] were 9.59 µM (active), 13.5 µM (active) and 30.3 µM (active), respectively.
For the compound `NS(=O)(=O)c1cc2c(cc1Cl)NC=NS2(=O)=O`, the activation in [1] is -10% and -6.71% and -22.3%. Besides, the Potency entry in assay [2], in assay [3], in assay [4], in [11], in assay [8] and in assay [9] was “inactive” throughout. The Potency result in assay [5], in assay [10] and in assay [6] was “inactive” throughout.
As for `CCN1CCCC1CNC(=O)c1cc(S(=O)(=O)CC)c(N)cc1OC` (stereo not drawn), the activation in [1] is -0.505% and -9.21% and -28.2%. For the same compound, the Potency result in assay [2], in [3], in assay [4], in [8], in [9] and in assay [5] was “inactive” throughout. Besides, the Potency entry in assay [10] and in assay [6] was “inactive” in each case. In addition, the viability in assay [7] is 122%.
On to `O=C(O)Cc1ccc(O)c(O)c1`, for which the activation in assay [1] was 10.9%. For the same compound, the Potency entry in assay [2] and in assay [12] was “inactive” throughout. In assay [13], the Potency is 14.2 µM (active).
As to `CCN1CCc2nc(N)oc2CC1`, the activation in assay [1] was -8.37% and -17.5%. Moreover, the Potency entry in assay [2], in assay [3] and in assay [14] was “inactive” each time.
With `O=C1Nc2ccc(I)cc2/C1=C/c1cc(Br)c(O)c(Br)c1`, the activation in assay [1] is -56.5%. Further, the Potency was 19 µM (active) in assay [2] and 18.6 µM (active) in assay [10]. For the same compound, the Potency result in assay [3], in assay [11], in [8], in assay [5] and in assay [6] was “inactive” in each case.
As for `CCn1cc(C(=O)O)c(=O)c2cc3c(cc21)OCO3`, the activation in [1] is 2.82% and -18.3%. In addition, the Potency result in assay [2] and in assay [4] was “inactive” in each case.
In the case of `COc1cc(/C=C(\C#N)C(=O)c2ccc(O)c(O)c2)cc(I)c1O`, in assay [1], the activation was 0.259%. The Potency is 16.9 µM (active) in assay [2], 4 µM (active) in assay [12], 8.96 µM (active) in assay [15] and 12.7 µM (active) in assay [14].
On to `CN1C(C(=O)Nc2ccccn2)=C(O)c2ccccc2S1(=O)=O`, for which the activation in assay [1] is -0.565% and -12.3% and -20.6%. For the same compound, the Potency entry in assay [2], in assay [3], in [11], in assay [8], in assay [9] and in assay [5] was “inactive” each time. Besides, the Potency entry in assay [10] and in [6] was “inactive” throughout.
For the compound `Cc1ccc2c(c1)C(N1CCN(C)CC1)=Nc1cccnc1N2`, the activation in assay [1] is 13.7%. In addition, the Potency result in assay [2] and in assay [3] was “inactive” throughout. For the same compound, the Potency in [13] was 12.7 µM (active).
Regarding `Brc1c(NC2=NCCN2)ccc2nccnc12`, in assay [1], the activation was -0.565% and -20%. Moreover, the Potency result in assay [2] is “inactive”. Moreover, the Potency in assay [12] was 11.3 µM (active); in assay [15], 5.65 µM (active); in assay [14] it was 8.96 µM (active); in [13] it was 11.3 µM (active).
With `Nc1nc(N)c2nc(CNc3ccc(C(=O)NC(CCC(=O)O)C(=O)O)cc3)cnc2n1` (stereo not drawn), the activation in assay [1] is 25.1% and -8.03%. For the same compound, the Potency result in assay [2], in assay [3], in assay [11], in assay [8], in assay [9] and in [10] was “inactive” in each case. Also, the Potency result in assay [6] is “inactive”. The viability in assay [7] was 90.9%.
As for `CN(C)C/C=C(/c1ccc(Br)cc1)c1cccnc1`, the activation in [1] is -2.82% and -52.8%. For the same compound, the Potency entry in assay [2], in assay [16], in assay [15] and in assay [13] was “inactive” in each case.
